# Bioassay records deposited in PubChem BioAssay by National Center for Advancing Translational Sciences (NCATS).
# D1 antag = antagonists of human D1 dopamine receptor; P21728; HEK293 TREx D1 cells, calcium flux, dopamine EC80; active compounds read low; activity change, negative = inhibition, % at 10 µM; actives 3.2% (n = 360,000); AID 504652; in the data active means activity change below about -30%; further: on the % scale 0 is the no-effect control and ±100 the full control effect
#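 Antagonism measured as reduced calcium response to an EC80 dopamine addition following 180 s compound pre-read; cells were inducible HEK293 Trex D1 plated overnight at 30 C, read kinetically at 1 cycle/sec.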
# D3 antag = blocks the human D3 dopamine receptor; P35462; max response, negative = inhibition, %; actives 2.5% (n = 360,000); D3R cells, DiscoveRx beta-arrestin luminescence, antagonist mode; active compounds read low; in the data active means max response below about -50%; further: on the % scale 0 is the no-effect control and ±100 the full control effect
# Target sequence (P35462 whole entry, looked up): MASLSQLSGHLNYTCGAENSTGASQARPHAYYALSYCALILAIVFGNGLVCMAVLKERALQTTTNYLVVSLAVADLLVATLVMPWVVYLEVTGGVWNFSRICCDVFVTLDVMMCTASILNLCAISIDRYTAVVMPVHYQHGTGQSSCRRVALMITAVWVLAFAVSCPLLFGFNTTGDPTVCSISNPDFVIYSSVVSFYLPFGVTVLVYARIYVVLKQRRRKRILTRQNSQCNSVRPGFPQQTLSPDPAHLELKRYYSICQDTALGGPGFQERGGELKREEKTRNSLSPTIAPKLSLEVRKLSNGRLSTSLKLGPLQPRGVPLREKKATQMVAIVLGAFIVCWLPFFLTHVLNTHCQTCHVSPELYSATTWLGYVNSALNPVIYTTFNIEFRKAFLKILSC
#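 Cells expressing the human receptor were seeded at 1500 cells/well, incubated overnight at 37 degrees C in 5% CO2, then exposed to library compounds with dopamine controls for 90 minutes at 37 degrees C before luminescent detection.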
# DRD3 agonist = activates the human D3 dopamine receptor; P35462; D3R DiscoveRx beta-arrestin cells, luminescence, 90 min; max activation, %; actives 0.58% (n = 410,000); in the data active means max activation above about 30%; further: 0% is about no effect
#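 Agonist mode: compounds and dopamine controls were applied to plated cells for 90 min at 37 degrees C after an overnight attachment at 1500 cells/well. Luminescent read-out followed 30 - 60 minutes at room temperature with DiscoveRx detection reagent.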
# D1 agonist = activates the human D1 dopamine receptor; P21728; HEK293 T-REx D1 cells, calcium flux, agonist mode; activation, % at 2 µM; actives 1% (n = 360,000); in the data active means activation above about 30%; further: 0% is about no effect
#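 Inducible HEK293 T-REx D1 cells, force-coupled to calcium signalling, were plated at 4000 cells/well with tetracycline and held overnight at 30 C. After no-wash calcium dye loading, compound-evoked calcium rise over 180 s flagged agonists.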
# D1 potentiator = potentiators of human D1 dopamine receptor. P21728. HEK293 TREx D1 cells, calcium flux, dopamine EC20 potentiation. potentiation, % at 10 µM. actives 0.036% (n = 360,000); in the data active means potentiation above about 30%; further: 0% is about no effect
# Starred values were filed as active, the others as inactive; x = no result shown; ! = not active in a repeat. Compounds with a hit are over-represented: about 6.1% of the library has one in this group of screens.
SMILES,D1 antag,D3 antag,DRD3 agonist,D1 agonist,D1 potentiator
Cc1ccccc1OCC(=O)N/N=C1\SCC(=O)N1Cc1ccccc1,-43*,9,2,1,-1
CC(Oc1ccc(C(C)(C)C)cc1)c1ccnc2nc(/N=C/N(C)C)nn12 (stereo not given),0,7,-10,46*,-6
CCn1nccc1NC(=O)c1csc([C@H]2C[C@H](O)[C@@H](CO)O2)n1,x,7,1,x,x
N#Cc1c(-c2ccccc2)cc(-c2cccs2)nc1SCC(=O)O,-12,-55*,-16,4,-4
CN1CCN(c2ncnc3c2ncn3[C@H]2CN(Cc3cccnc3)C[C@@H](CO)O2)CC1,x,-8,3,x,x
CCCCN(CCCC)c1ccc(C(=O)c2ccccc2C(=O)O)c(O)c1,-18,-81*,-9,12,-7
COc1ccc(-n2ncc3c(NCCCOC(C)C)ncnc32)cc1,4,x,0,-2,0
COc1ccc2oc(C(=O)N3CCN(C(=O)c4ccco4)CC3)c(C)c2c1,-36*,3,4,3,-14
CCOCCCNc1nc(=S)[nH]c2cc(OC)c(OC)cc12,7,-27,1,0,-1
S=C(Nc1ccccc1)Nc1ccccn1,x,2,3,x,x
COc1ccc(CCn2c(SCC(=O)Nc3cc(C)on3)nc3ccccc3c2=O)cc1OC,5,4,1,4,-1
c1ccc(COc2ccc(-c3csnn3)cc2)cc1,-5,-61*,-1,5,-5
COc1ccc(NC(=O)CSc2nnc(Cc3cccn3C)n2-c2ccc(F)cc2)cc1OC,-45*,14,-1,0,-4
Cc1cccc(NC(=S)NC2CC3CCCC(C2)N3Cc2ccccc2)c1C (stereo not given),-16,-100*,-8,1,-7
CCOc1ccccc1NC(=O)COC(=O)C1COc2ccccc2O1 (stereo not given),x,-17,-5,x,x
Cc1ccc(NC(=O)c2ccccc2OCC(=O)Nc2ccccc2F)cc1S(=O)(=O)N(C)C,-38*,29,-5,3,-1
Cc1noc(C)c1CSCC(=O)N(C)CC(=O)Nc1ccc(F)cc1,-1,-1,0,3,4
CC(=O)Nc1ccc(S(=O)(=O)N2CCC3(CC2)OCCO3)cc1,6,16,4,2,-8
COCCCNC(=O)C1=CCN(S(=O)(=O)c2ccc(C)cc2)CC1,-1,2,11,-1,-12
Cc1c(C(=O)N2CCCC2)sc(NC(=O)c2ccc(Cl)cc2)c1C#N,-64*,-55*,-4,0,-8
CC1CCC(NC(=O)CCNC(=O)c2ccc(Br)cc2)CC1 (stereo not given),-10,0,-6,1,-7
CCCCCNc1nc2sc3c(c2c(=O)n1-c1cccc(Cl)c1)CCN(C)C3,-85*,6,-2,0,-5
COC(=O)C1=CN(c2ccc(Oc3ccccc3)cc2)C(N)=C(C#N)C1c1ccc(-c2ccccc2)cc1 (stereo not given),x,-11,-9,x,x
CN(C)CCOc1ccc(C(C)(C)c2ccccc2)cc1,-9,0,5,2,-1
CC1(C(=O)CSc2ncn[nH]2)CCC(=O)O1 (stereo not given),-43*,x,x,2,22
SMILES,D1 antag,D3 antag,DRD3 agonist,D1 agonist,D1 potentiator
CCOc1ccc(-c2nnc(NC(=O)Cc3ccc(OC)cc3)o2)cc1,7,-10,-6,1,-7
CC(=O)c1cccc(NC(=O)Cn2cnc(S(=O)(=O)N3CCCC3)c2)c1,2,-13,0,3,3
O=C(Nc1ccc(NC(=O)c2cccs2)cc1)c1ccccc1,-6,-9,10,4,-2
c1ccc(N2CCN(c3nc(-c4ccccn4)nc4ccccc34)CC2)cc1,0,-82*,-11,1,3
COC(=O)c1ccc(NC(=O)CN2CCN(c3ccc(Cl)cc3)CC2)cc1,1,0,-14,10,-8
Cc1nc2ccccn2c1-c1csc(Nc2cccc(O)c2)n1,-4,18,-3,0,2
CC1CCN(CCNC(=O)CCS(=O)(=O)c2ccc(Br)cc2)CC1,-43*,-10,-14,1,-6
CN(C)CC(=O)Nc1cc(C(F)(F)F)ccc1Cl,3,-58*,-12,4,0
